Test results from the supplement of paper PMC10849652.
Targets with a hit are over-represented here; the source holds about 7,900 in all. About 0.6% of all pairs of compound and target were hits. Values without a mark were called inactive.

Assays:
Assay in all cases: log2 fold change, soluble protein after heating vs DMSO (PISA); higher = thermal stabilisation; K562 cells, 10 uM, 30 min; active = over 0.2 and 3.5 SD of the protein, either way, in both replicates (recomputed)
[1] = compound: CC[C@@H]1C(=O)N(C)c2cnc(Nc3ccc(C(=O)NC4CCN(C)CC4)cc3OC)nc2N1C1CCCC1
Outline: (§1)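 Quantification of soluble protein used TMTpro 16plex LC-MS/MS, with channel sums equalised. Samples were the supernatant after 21,000xg for 90 min of pooled aliquots from K562 cells (2×10^6 cells/mL) treated with 10 μM compound for 30 min, heated for 3 min over 48°C-58°C, and extracted in PBS with 0.5% NP-40 at 4°C. Values, from duplicates, describe thermal stability against control samples on a log2 fold-change scale.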

volasertib = compound: CC[C@@H]1C(=O)N(C)c2cnc(Nc3ccc(C(=O)N[C@H]4CC[C@H](N5CCN(CC6CC6)CC5)CC4)cc3OC)nc2N1C(C)C [volasertib]
Outline: as §1

[2] = compound: CC[C@H](C)N1C=C(C2=C(C=C(C=C21)C3=CN=C(C=C3)N4CCNCC4)C(=O)NCC5=C(C=C(NC5=O)C)C)C
Outline: as §1

epoxomicin = compound: CC[C@H](C)[C@@H](C(=O)N[C@@H]([C@@H](C)O)C(=O)N[C@@H](CC(C)C)C(=O)[C@]1(CO1)C)NC(=O)[C@H]([C@@H](C)CC)N(C)C(=O)C [epoxomicin]
Outline: as §1

[3] = compound: CCn1c(C(=O)N(C2CC2)C2CC2)cc2c3c(ncn3C)c(Nc3cc(C)n(C)n3)nc21
Outline: as §1

[4] = compound: CCn1cc(-c2ccnc3[nH]c(-c4cccc(CN(C)C)c4)cc23)c(-c2ccc(NC(=O)N(C)C)cc2)n1
Outline: as §1

[5] = compound: CN(C)CC(=O)Nc1ccc2[nH]c(=O)c3ccccc3c2c1
Outline: as §1

rosiglitazone = compound: CN(CCOC1=CC=C(C=C1)C[C@H]2C(=O)NC(=O)S2)C3=CC=CC=N3 (racemic) [rosiglitazone]
Outline: as §1

[6] = compound: CN1C2=C(C3=C1C(=O)N(N=C3)CC4=CC(=CC=C4)N)SC(=C2)S(=O)C
Outline: as §1

[7] = compound: CN1CCC(CNc2ccc3ncc(-c4cccc(OC(F)(F)F)c4)n3n2)CC1
Outline: as §1

Chain of UniProt Q8NCC3 (Q8NCC3 whole entry, looked up): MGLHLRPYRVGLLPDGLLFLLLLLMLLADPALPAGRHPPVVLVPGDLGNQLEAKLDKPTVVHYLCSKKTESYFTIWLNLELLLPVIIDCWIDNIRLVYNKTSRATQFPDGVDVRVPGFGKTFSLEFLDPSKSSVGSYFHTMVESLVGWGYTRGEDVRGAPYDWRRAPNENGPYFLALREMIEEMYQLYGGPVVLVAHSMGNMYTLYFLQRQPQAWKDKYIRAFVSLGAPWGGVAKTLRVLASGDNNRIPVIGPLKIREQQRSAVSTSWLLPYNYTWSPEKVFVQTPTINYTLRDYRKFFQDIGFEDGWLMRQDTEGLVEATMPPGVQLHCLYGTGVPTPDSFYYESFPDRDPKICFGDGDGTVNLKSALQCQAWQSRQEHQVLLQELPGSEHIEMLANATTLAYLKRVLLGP
Chain of UniProt P50897 (P50897 whole entry, looked up): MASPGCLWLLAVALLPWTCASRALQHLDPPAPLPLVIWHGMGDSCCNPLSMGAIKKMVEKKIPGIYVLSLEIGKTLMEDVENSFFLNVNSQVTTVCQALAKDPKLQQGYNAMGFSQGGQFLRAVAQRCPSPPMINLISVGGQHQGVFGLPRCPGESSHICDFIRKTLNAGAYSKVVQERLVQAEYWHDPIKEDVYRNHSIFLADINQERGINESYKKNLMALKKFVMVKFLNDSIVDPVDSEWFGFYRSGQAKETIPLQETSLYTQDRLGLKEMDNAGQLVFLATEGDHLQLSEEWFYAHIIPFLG
Chain of UniProt Q9Y2Y1 (Q9Y2Y1 whole entry, looked up): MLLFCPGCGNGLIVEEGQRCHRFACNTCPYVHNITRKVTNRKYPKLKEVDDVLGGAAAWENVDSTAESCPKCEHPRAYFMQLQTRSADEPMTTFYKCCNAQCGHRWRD
Chain of UniProt O96011 (O96011 whole entry, looked up, change not shown): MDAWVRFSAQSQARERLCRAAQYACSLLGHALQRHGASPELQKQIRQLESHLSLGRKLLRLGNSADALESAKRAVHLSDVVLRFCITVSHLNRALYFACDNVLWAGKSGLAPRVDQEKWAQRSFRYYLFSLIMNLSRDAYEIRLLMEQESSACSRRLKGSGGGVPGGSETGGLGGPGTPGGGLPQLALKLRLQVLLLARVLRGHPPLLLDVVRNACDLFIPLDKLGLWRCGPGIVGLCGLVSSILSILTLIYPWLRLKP
Chain of UniProt Q86T03 (Q86T03 whole entry, looked up): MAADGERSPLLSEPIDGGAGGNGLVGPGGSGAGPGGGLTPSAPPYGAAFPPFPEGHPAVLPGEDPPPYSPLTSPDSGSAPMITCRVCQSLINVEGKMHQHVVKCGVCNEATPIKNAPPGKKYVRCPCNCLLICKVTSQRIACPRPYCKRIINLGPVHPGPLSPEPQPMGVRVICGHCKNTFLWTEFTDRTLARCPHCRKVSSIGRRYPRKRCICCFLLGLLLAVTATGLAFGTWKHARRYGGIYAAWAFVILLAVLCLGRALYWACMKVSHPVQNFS
Chain of UniProt O95602 (O95602 whole entry, looked up): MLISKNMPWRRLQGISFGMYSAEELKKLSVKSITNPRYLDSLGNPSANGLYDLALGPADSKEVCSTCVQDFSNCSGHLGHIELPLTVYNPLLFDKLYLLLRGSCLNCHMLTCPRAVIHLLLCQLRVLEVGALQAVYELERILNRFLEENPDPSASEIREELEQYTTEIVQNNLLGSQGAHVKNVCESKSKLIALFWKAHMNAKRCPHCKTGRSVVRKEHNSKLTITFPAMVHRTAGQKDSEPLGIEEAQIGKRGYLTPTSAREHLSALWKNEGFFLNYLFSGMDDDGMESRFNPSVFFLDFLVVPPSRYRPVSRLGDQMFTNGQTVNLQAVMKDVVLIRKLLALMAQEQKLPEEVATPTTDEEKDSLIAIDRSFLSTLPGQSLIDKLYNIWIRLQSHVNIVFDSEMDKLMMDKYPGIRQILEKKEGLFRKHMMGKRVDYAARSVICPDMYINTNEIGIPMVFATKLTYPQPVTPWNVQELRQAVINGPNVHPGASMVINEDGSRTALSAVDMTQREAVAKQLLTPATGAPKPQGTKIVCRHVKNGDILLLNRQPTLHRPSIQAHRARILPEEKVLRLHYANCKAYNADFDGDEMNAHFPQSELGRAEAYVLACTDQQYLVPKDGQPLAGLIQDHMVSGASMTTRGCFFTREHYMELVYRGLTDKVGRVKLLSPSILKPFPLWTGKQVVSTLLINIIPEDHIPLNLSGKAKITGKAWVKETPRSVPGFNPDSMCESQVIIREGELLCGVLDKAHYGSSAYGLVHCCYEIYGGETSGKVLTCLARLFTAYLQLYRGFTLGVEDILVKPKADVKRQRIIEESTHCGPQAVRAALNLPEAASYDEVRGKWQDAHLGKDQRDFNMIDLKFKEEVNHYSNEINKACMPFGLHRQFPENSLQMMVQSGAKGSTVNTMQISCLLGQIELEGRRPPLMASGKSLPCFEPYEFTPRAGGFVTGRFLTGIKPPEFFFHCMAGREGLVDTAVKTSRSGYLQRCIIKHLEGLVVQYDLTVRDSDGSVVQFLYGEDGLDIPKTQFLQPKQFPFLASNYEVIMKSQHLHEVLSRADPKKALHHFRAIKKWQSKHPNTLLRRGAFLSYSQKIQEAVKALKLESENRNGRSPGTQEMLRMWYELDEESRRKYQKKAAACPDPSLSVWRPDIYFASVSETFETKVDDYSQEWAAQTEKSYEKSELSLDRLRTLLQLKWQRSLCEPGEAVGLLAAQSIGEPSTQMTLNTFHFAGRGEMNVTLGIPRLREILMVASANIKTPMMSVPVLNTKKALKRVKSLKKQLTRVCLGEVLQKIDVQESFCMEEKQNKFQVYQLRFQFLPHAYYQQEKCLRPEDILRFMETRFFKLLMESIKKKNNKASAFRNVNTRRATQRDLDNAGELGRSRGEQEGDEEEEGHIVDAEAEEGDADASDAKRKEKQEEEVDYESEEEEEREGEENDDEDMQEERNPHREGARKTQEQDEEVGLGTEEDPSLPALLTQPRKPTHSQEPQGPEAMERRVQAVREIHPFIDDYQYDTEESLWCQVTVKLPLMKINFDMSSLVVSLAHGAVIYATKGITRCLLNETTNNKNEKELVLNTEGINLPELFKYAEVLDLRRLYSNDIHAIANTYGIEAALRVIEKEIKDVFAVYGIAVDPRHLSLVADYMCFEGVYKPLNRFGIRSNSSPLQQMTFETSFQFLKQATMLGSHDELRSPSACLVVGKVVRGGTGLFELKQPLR
Chain of UniProt Q96A00 (Q96A00 whole entry, looked up): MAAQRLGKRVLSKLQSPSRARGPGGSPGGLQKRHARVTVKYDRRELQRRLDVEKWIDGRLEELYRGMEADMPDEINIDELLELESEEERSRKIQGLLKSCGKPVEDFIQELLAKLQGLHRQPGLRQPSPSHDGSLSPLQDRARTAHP
Chain of UniProt P11216 (P11216 whole entry, looked up): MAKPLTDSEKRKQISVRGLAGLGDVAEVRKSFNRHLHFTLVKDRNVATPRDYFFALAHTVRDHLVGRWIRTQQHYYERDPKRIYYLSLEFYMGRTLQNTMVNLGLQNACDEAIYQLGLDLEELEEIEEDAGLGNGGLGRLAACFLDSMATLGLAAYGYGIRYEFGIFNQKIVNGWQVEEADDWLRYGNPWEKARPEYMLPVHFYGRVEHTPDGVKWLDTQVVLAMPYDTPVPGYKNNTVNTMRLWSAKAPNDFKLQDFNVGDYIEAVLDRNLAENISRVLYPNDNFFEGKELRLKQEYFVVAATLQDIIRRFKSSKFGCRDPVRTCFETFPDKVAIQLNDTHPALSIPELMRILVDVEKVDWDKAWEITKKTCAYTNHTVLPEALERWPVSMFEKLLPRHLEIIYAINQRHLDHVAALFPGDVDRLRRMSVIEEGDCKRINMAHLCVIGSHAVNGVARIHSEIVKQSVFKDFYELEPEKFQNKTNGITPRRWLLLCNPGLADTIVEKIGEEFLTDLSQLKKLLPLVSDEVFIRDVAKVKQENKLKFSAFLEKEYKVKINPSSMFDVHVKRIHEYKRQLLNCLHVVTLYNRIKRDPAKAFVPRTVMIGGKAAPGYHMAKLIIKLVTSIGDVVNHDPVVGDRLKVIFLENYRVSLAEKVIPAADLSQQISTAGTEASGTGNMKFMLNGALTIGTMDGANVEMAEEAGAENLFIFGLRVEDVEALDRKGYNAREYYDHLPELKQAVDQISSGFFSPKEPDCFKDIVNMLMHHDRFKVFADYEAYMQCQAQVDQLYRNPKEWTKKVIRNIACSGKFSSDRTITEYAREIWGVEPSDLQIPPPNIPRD
Chain of UniProt O95394 (O95394 whole entry, looked up): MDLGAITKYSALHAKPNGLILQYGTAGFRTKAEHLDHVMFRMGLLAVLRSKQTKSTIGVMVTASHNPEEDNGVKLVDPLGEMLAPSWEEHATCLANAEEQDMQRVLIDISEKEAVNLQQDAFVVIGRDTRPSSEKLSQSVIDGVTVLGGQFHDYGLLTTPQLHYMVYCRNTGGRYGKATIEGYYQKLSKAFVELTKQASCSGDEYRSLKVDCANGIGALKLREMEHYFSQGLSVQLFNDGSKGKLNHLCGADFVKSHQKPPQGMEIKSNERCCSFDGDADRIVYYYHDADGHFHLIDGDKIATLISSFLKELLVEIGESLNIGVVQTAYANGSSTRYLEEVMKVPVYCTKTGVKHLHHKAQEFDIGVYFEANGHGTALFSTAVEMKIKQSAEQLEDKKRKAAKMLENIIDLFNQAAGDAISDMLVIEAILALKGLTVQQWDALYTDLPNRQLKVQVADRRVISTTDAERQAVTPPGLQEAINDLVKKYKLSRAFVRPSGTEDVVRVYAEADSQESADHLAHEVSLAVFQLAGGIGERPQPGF
Chain of UniProt Q9Y244 (Q9Y244 whole entry, looked up): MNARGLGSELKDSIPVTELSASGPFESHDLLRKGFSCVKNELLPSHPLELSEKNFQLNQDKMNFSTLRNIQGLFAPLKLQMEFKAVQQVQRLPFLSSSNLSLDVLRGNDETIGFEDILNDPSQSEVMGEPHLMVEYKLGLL

Row | Target | log2 fold change [1] | log2 fold change (volasertib) | log2 fold change [2] | log2 fold change (epoxomicin) | log2 fold change [3] | log2 fold change [4] | log2 fold change [5] | log2 fold change (rosiglitazone) | log2 fold change [6] | log2 fold change [7]
1 | PEX11B (UniProt O96011) | 0.071 | -0.018 | -0.038 | -0.013 | 0.006 | 0.04 | 0.064 | 0.007 | -0.085 | 0.239
2 | PPT1 (UniProt P50897) | -1.41 (active) | -1.9 (active) | -0.041 | 0.014 | 0.015 | 0.01 | -0.009 | -0.008 | -0.035 | -0.925 (active)
3 | POMP (UniProt Q9Y244) | 0.097 | -0.049 | 0.008 | 0.581 (active) | -0.005 | 0.021 | -0.018 | -0.059 | -0.02 | -0.004
4 | PIP4P1 isoform 2 (UniProt Q86T03) | -0.058 | 0.112 | -0.003 | 0.008 | 0.009 | -0.074 | -0.012 | -0.016 | 0.076 | -0.262
5 | PYGB (UniProt P11216) | -0.199 | -0.572 (active) | 0.036 | -0.045 | -0.203 | 0.023 | 0.012 | -0.004 | 0.021 | -0.071
6 | POLR2E (UniProt P19388) | 0.027 | -0.067 | 0.018 | 0.065 | -0.104 | 0.015 | 0.034 | 0.01 | 0.092 | 0.09
7 | PGM3 isoform 4 (UniProt O95394) | 0.003 | 0.052 | 0.092 | 0.014 | -0.034 | -0.038 | 0.026 | 0.066 | -0.084 | -0.235 (active)
8 | PKM (UniProt P14618) | 0.018 | 0.037 | -0.035 | 0.001 | -0.002 | -0.007 | -0.015 | 0.015 | 0.002 | -0.017
9 | PLA2G15 (UniProt Q8NCC3) | -0.084 | -0.166 | 0.026 | 0.01 | -0.017 | 0.005 | 0.006 | 0.027 | 0.043 | -0.076
10 | PRKCB isoform 2 (UniProt P05771) | -0.068 | -0.213 (active) | 0.04 | 0.03 | -0.005 | -0.06 | 0.006 | 0.007 | -0.054 | -0.135
11 | POLR1A (UniProt O95602) | 0.059 | 0.071 | -0.26 | -0.037 | 0.063 | -0.066 | -0.086 | 0.015 | 0.056 | 0.054
12 | PPP1R14A (UniProt Q96A00) | 0.002 | 0.051 | 0 | 0.058 | -0.023 | -0.067 | -0.04 | 0.016 | -0.027 | -0.091
13 | PJA2 (UniProt O43164) | -0.007 | 0.001 | 0.014 | 0.202 | 0.055 | 0.066 | -0.051 | 0.004 | -0.001 | -0.156
14 | PIGG (UniProt Q5H8A4) | -0.062 | 0.022 | 0.037 | -0.017 | -0.049 | -0.022 | 0.009 | 0.015 | -0.04 | 0.093
15 | POLR3K (UniProt Q9Y2Y1) | -0.077 | 0.056 | -0.018 | 0.067 | -0.061 | 0.038 | -0.048 | -0.045 | -0.012 | -0.01
